We go through 24 molecules from ChEMBL document CHEMBL4296182, “CO-ADD screening of NIH NCI Diversity Set V”.

Molecules are shown by their SMILES. For part of these data: Entries with a potency or affinity are not part of this list.

One assay has as its system Staphylococcus aureus. As to the kind of experiment: Antibacterial activity against Staphylococcus aureus MRSA ATCC 43300 (CO-ADD:GP_020); MIC in CAMBH media using NBS plates, by Resazurin F(560/590). In kind it is functional. Particulars: Concentration 20 uM, ASSAY_TEST Inhibition of Bacterial Growth, detection method Resazurin, Fluorescence (ex560/em590), MEDIA CAMHB, plate type 384well, CORNING #3640, time 18 hr.

A further assay has as its system Acinetobacter baumannii. As to the kind of experiment: Antibacterial activity against Acinetobacter baumannii ATCC 19606 (CO-ADD:GN_034); MIC in CAMBH media using NBS plates, by Resazurin F(560/590). Format: functional. Particulars: Concentration 20 uM, ASSAY_TEST Inhibition of Bacterial Growth, detection method Resazurin, Fluorescence (ex560/em590), MEDIA CAMHB, plate type 384well, CORNING #3640, time 18 hr.

Another assay has as its system Escherichia coli. As to the kind of experiment: Antibacterial activity against Escherichia coli ATCC 25922 (CO-ADD:GN_001); MIC in CAMBH media using NBS plates, by Resazurin F(560/590). In kind it is functional. The following applies: Concentration 20 uM, ASSAY_TEST Inhibition of Bacterial Growth, detection method Resazurin, Fluorescence (ex560/em590), MEDIA CAMHB, plate type 384well, CORNING #3640, time 18 hr.

The subject of a further assay is Klebsiella pneumoniae. Particulars: Concentration 20 uM; ASSAY_TEST Inhibition of Bacterial Growth; detection method Absorption (OD600); MEDIA CAMHB; plate type 384well; NBS; CORNING #3640; time 18 hr.
The test system of the next assay is Candida albicans. Particulars: 20 µM.
A further assay has as its system Cryptococcus neoformans. Particulars: Concentration 20 uM; ASSAY_TEST Inhibition of Fungal Growth; detection method Resazurin; Absorption (OD600-OD570); plate type 384well; NBS; CORNING #3640.

With `Oc1ccnc(Nc2ccc(Cl)cc2)n1`, the Inhibition was 11.15% in the assay on Staphylococcus aureus; -11.5% with Acinetobacter baumannii; 6.59% in the assay on Escherichia coli; -5.88% in the assay with Klebsiella pneumoniae; 0.12% with Candida albicans; -10.08% in the assay on Cryptococcus neoformans.

As to `O=C(N(c1ccccc1)c1ccccc1)N(c1ccccc1)c1ccccc1`, the Inhibition in the assay with Staphylococcus aureus is 13.33%; in the assay with Acinetobacter baumannii, 0.28%; in the assay on Escherichia coli it was 8.76%; with Klebsiella pneumoniae it was 13.27%; with Candida albicans it was 9.21%; with Cryptococcus neoformans, -13.12%.

For the molecule `Cc1nc([N+](=O)[O-])cn1-c1nc2ccccn2c1[N+](=O)[O-]`, the Inhibition in the assay on Staphylococcus aureus is 12.97%; with Acinetobacter baumannii, -5.05%; with Escherichia coli, 12.78%; in the assay on Klebsiella pneumoniae, 11.88%; in the assay with Candida albicans, 4.75%; in the assay on Cryptococcus neoformans, -6.88%.

Consider `CC(=O)Nc1ccc(OC(=O)Oc2ccc(NC(C)=O)cc2)cc1`, for which the Inhibition with Staphylococcus aureus was 37.09%; in the assay on Acinetobacter baumannii, -4.35%; with Escherichia coli it was 7.78%; in the assay with Klebsiella pneumoniae it was 22.87%; in the assay with Candida albicans, 5.36%; in the assay on Cryptococcus neoformans, -3.28%.

On to `CN1C=C/C(=C/[N+](=O)[O-])N(C)C1=O`, for which the Inhibition in the assay with Staphylococcus aureus was 9.11%; in the assay on Acinetobacter baumannii it was -6.18%; in the assay on Escherichia coli it was 4.71%; in the assay on Klebsiella pneumoniae it was 0.88%; in the assay on Candida albicans it was 1.05%; with Cryptococcus neoformans, -5.15%.

For the molecule `CCOC(=O)c1c(C)oc(C)c(C(=O)OCC)c1=O`, the Inhibition in the assay on Staphylococcus aureus is 10.05%; in the assay with Acinetobacter baumannii, 8.54%; in the assay on Escherichia coli, -0.85%; with Klebsiella pneumoniae it was 10.69%; in the assay with Candida albicans it was 0.83%; in the assay with Cryptococcus neoformans, -7.36%.

For the molecule `O=c1[nH]c(=O)n2ncnc2[nH]1`, the Inhibition in the assay on Staphylococcus aureus is 16.94%; in the assay on Acinetobacter baumannii, -11.21%; in the assay on Escherichia coli, 5.82%; with Klebsiella pneumoniae, 7.37%; in the assay on Candida albicans it was -1.3%; in the assay on Cryptococcus neoformans, -10.02%.

Turning to `CC1(CN2CCCC2)CCC(NC(=O)C(c2ccccc2)c2ccccc2)C(C)(C)O1` (centres undefined), the Inhibition was 23.4% with Staphylococcus aureus; 6.65% in the assay on Acinetobacter baumannii; 12.21% in the assay with Escherichia coli; 18.43% in the assay with Klebsiella pneumoniae; 0.1% in the assay with Candida albicans; -5.78% in the assay on Cryptococcus neoformans.

For the molecule `Nc1ccc2c(c1)nnn2-c1ccccc1`, the Inhibition is 10.19% in the assay on Staphylococcus aureus; -3.79% in the assay with Acinetobacter baumannii; 12.06% in the assay with Escherichia coli; -7.86% with Klebsiella pneumoniae; -4.43% in the assay on Candida albicans; -12.32% in the assay on Cryptococcus neoformans.

For `O=C(O)c1ccc2c(c1Sc1ccccc1)C(=O)c1ccccc1C2=O`, the Inhibition in the assay on Staphylococcus aureus was -2.35%; with Acinetobacter baumannii, 11.62%; with Escherichia coli, -1.12%; with Klebsiella pneumoniae, 2.65%; with Candida albicans, 1.7%; with Cryptococcus neoformans, -3.15%.

Turning to `Cc1cc(O)c2cc(C(=O)c3ccccc3)ccc2n1`, the Inhibition in the assay with Staphylococcus aureus was 13.49%; in the assay on Acinetobacter baumannii, 5.7%; in the assay with Escherichia coli, 2.87%; in the assay with Klebsiella pneumoniae it was 7.32%; with Candida albicans it was 2.58%; in the assay with Cryptococcus neoformans, -7.43%.

`Nc1ccc(N/C(S)=N/c2ccccc2)cc1`: the Inhibition was 15.05% with Staphylococcus aureus; 4.29% in the assay with Acinetobacter baumannii; 7.29% with Escherichia coli; 5.43% in the assay on Klebsiella pneumoniae; 1.8% with Candida albicans; -4.63% with Cryptococcus neoformans.

`CC(=O)Nc1ccc(OCCOc2ccc([N+](=O)[O-])cc2)cc1`: the Inhibition was 16.53% in the assay on Staphylococcus aureus; 7.01% with Acinetobacter baumannii; 2.93% in the assay on Escherichia coli; 10.72% with Klebsiella pneumoniae; -1.95% with Candida albicans; -16.57% with Cryptococcus neoformans.

For the molecule `CCCCCC(=O)N1CCCC1`, the Inhibition with Staphylococcus aureus was 12.42%; with Acinetobacter baumannii, -13.64%; with Escherichia coli, 4.47%; with Klebsiella pneumoniae it was 10.8%; with Candida albicans it was 0.29%; in the assay on Cryptococcus neoformans, -1.54%.

For `CN(NC(=O)C(=O)NCc1ccco1)C(=O)NC1CCCCC1`, the Inhibition in the assay on Staphylococcus aureus was 1.27%; with Acinetobacter baumannii, 11.61%; with Escherichia coli, -11.28%; with Klebsiella pneumoniae it was 10.63%; with Candida albicans, 4.23%; with Cryptococcus neoformans it was 3.93%.

Turning to `N=C(N)NS(=O)(=O)c1ccc(/N=C2/C(=O)Nc3ccccc32)cc1`, the Inhibition is 10.79% in the assay on Staphylococcus aureus; 2.06% in the assay with Acinetobacter baumannii; 11.61% with Escherichia coli; 5.69% in the assay with Klebsiella pneumoniae; -0.17% with Candida albicans; -10.75% with Cryptococcus neoformans.

In the case of `Nc1ccccc1C(=O)Nc1ccc(Cl)cc1Cl`, the Inhibition is 13.76% in the assay on Staphylococcus aureus; -19.7% in the assay with Acinetobacter baumannii; 13.8% in the assay with Escherichia coli; 0.81% in the assay with Klebsiella pneumoniae; 3.17% in the assay on Candida albicans; -17.52% with Cryptococcus neoformans.

Consider `COc1cccc(OCC(O)CN2CCN(c3ccccc3)CC2)c1` (centres undefined), for which the Inhibition was 10.13% in the assay on Staphylococcus aureus; -11.48% in the assay with Acinetobacter baumannii; -4.05% in the assay with Escherichia coli; 23.2% in the assay with Klebsiella pneumoniae; -2.19% with Candida albicans; -13.63% in the assay with Cryptococcus neoformans.

For the molecule `CC(C)(C)NC1=NCCNC(c2ccccc2)=C1.CS(=O)(=O)O`, the Inhibition is -3.88% in the assay on Staphylococcus aureus; 8.25% with Acinetobacter baumannii; 7% with Escherichia coli; 11.55% with Klebsiella pneumoniae; 1.18% in the assay on Candida albicans; -14.32% in the assay on Cryptococcus neoformans.

In the case of `CCOC(=O)c1c(N)ssc1=S`, the Inhibition was 5.44% in the assay on Staphylococcus aureus; 2.94% in the assay with Acinetobacter baumannii; -3.33% in the assay with Escherichia coli; 23.27% with Klebsiella pneumoniae; 10.5% in the assay on Candida albicans; -3.18% in the assay with Cryptococcus neoformans.

On to `Clc1nnc(NC2CCCCC2)c(Cl)c1Cl`, for which the Inhibition with Staphylococcus aureus is -0.25%; with Acinetobacter baumannii, -5.61%; in the assay with Escherichia coli, 15.05%; with Klebsiella pneumoniae, 1.58%; in the assay on Candida albicans, 27.2%; in the assay on Cryptococcus neoformans it was -9.26%.

Regarding `CC1=CC(=O)C(/C(C)=N/c2ccccc2Cl)C(=O)O1` (centres undefined), the Inhibition was 7.59% with Staphylococcus aureus; 14.34% with Acinetobacter baumannii; -12.7% in the assay with Escherichia coli; 12.66% in the assay with Klebsiella pneumoniae; 20.8% with Candida albicans; 0.4% in the assay with Cryptococcus neoformans.

With `Cc1ccc(S(=O)(=O)NNC(=O)C23CCC(CC2)C3)cc1`, the Inhibition is -6.52% in the assay on Staphylococcus aureus; 6.35% in the assay on Acinetobacter baumannii; 7.26% in the assay on Escherichia coli; 14.92% with Klebsiella pneumoniae; 4.46% with Candida albicans; -6.05% with Cryptococcus neoformans.

As for `CCOC(=O)N1CCc2cc(OC)c(OC)c3c2c1cc1cc(OC)c(OC)cc13`, the Inhibition in the assay on Staphylococcus aureus was -2.61%; in the assay with Acinetobacter baumannii, -15.62%; in the assay with Escherichia coli, 19.24%; in the assay on Klebsiella pneumoniae, 9.85%; in the assay with Candida albicans it was 5.76%; with Cryptococcus neoformans, -3.38%.
